The list is not random: actives were taken first. Their share in the collection is about 0.8%.
PI4K2A inh = blocks human PI4K2A kinase activity; purified PI4K2A, ADP-Glo luminescence, 1 h; active compounds read low; activity change, negative = inhibition, % at 76.9 µM; 420,000 compounds, 0.13% hits; in the data active = activity change below about -50%; inconclusive = mostly about -30% to -49%
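In this quantitative HTS, ADP production by PI4K2A was quantified luminescently after 1 h at ambient temperature; 100 microM adenosine served as plate-quality control.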
FEN1 inh-1 = inhibitors of human flap endonuclease 1; P39748; Recombinant FEN1 flap cleavage, fluorescence, 15 min; Potency, µM (series often up to 114 µM), hits mostly inhibitors; 390,000 compounds, 0.35% hits; note: nearly all actives have a fitted effect of over 65% in size
Target sequence (P39748 whole entry, looked up): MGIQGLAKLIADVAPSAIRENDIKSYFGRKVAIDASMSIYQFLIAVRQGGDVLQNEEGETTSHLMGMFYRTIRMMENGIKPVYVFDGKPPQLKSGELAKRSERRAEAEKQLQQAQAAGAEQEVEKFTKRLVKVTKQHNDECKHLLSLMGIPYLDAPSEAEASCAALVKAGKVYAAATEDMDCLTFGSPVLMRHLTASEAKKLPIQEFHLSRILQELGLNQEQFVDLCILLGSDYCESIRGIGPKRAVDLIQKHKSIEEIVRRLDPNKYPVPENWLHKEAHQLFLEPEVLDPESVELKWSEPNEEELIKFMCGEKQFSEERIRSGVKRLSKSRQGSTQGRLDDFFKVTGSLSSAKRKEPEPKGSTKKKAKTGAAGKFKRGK
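With each library titrated from low to high concentration, compounds met 10 nM FEN1 for 15 min at room temperature before 50 nM substrate was added; readings at 0 and 15 min fed four-parameter Hill curve fits.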
PGK inhibitor = T. brucei PGK inhibition. 380,000 compounds, 0.043% hits. Potency, µM (doses to about 57.5 µM), actives largely listed as inhibitors. PGK/GAPDH coupled, Kinase-Glo luminescence, 60 min. P07378; note: nearly all actives have a fitted effect of over 60% in size
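Luminescent ATP detection (Kinase-Glo Plus) follows a 60-minute room-temperature incubation, with wells lacking PGK as controls. Buffer: 100 mM TEA (pH 7.6), 5 mM MgCl2, 0.01% Tween-20. Coupling enzyme GAPDH (100 nM final) supplies unstable 1,3-BPG in-well.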
Tb PFK block = blocks T. brucei phosphofructokinase | O15648 | T. brucei PFK, ADP-Glo luminescence | Potency, µM (titrated, usually from 57.5 µM), hits mostly inhibitors | 330,000 compounds, 0.17% hits | AID 485367; note: nearly all actives have a fitted effect of over 60% in size
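PFK 1.25 nM, F6P 0.5 mM, ATP 0.1 mM, 0.1 M TEA pH 8.0, 5 mM MgCl2, 0.01% Tween20, 0.1% BSA; 45 min RT. ADP-Glo readout. qHTS titration up to 57 uM; curves fitted, compounds curve-classed.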
TDP1 inh = blocks human tyrosyl-DNA phosphodiesterase 1; recombinant TDP1, AlphaScreen DNA substrate cleavage; Potency, µM (doses to about 130 µM), usual class: inhibitors; AID 485290; 350,000 compounds, 0.28% hits; note: nearly all actives have a fitted effect of over 40% in size
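Recombinant E. coli-expressed Tdp1 (1 nM) preincubated with compound 15 min at RT, then 5'-biotin/3'-phosphotyrosine-FITC DNA substrate (15 nM) added for 5 min. AlphaScreen beads (10 ug/ml) added, 10 min RT; tyrosine-FITC cleavage read as signal loss.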
APE1 inh = inhibitors of human APE1 endonuclease; 350,000 compounds, 0.35% hits; Potency, µM (top dose mostly 65.8 µM), most hits filed as inhibitors; recombinant APE1, TAMRA/BHQ-2 abasic DNA cleavage fluorescence; AID 2517; note: nearly all actives have a fitted effect of over 55% in size
Target sequence (P27695 whole entry, looked up): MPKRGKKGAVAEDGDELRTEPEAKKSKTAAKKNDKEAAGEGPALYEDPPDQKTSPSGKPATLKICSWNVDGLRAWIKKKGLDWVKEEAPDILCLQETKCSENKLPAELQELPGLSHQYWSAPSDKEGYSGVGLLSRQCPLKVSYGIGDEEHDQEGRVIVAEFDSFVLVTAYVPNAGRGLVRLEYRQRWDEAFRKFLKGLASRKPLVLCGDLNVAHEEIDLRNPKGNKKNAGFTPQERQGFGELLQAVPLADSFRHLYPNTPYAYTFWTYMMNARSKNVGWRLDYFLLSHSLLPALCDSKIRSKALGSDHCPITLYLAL
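Step 1: APE1 (0.75 nM) with compound, 15 min RT. Step 2: add 50 nM fluorophore/quencher THF duplex. Step 3: three fluorescence reads 60 s apart (525/598 nm); read 3 minus read 1 = reaction progress.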
FEN1 inh-2 = confirmation of human FEN1 inhibitors; shares compounds with FEN1 inh-1; FEN1 flap cleavage, TAMRA/BHQ2 fluorogenic DNA substrate; Potency, µM, hits mostly inhibitors; 880 compounds, 79% hits; AID 720498; note: nearly all actives have a fitted effect of over 60% in size
Numbers stand for hits; i = inactive; ? = inconclusive; nt = no result shown. Unless noted, calls come from the whole dose curve; as a rule, active = well fitted curve in the direction sought with a large enough effect; inconclusive = small, poorly fitted or top-dose-only effect, or another doubt; inactive = no such curve, though single readings can be large; an effect the other way counts as inactive or inconclusive.

SMILES	PI4K2A inh	FEN1 inh-1	PGK inhibitor	Tb PFK block	TDP1 inh	APE1 inh	FEN1 inh-2
CC(=O)Nc1ccc(-n2nnnc2SCC(=O)Nc2cccc(NC(=O)c3ccco3)c2)cc1	i	?	i	i	nt	?	?
CCOC(=O)c1cc2c(=O)n3ccccc3nc2n(Cc2ccco2)c1=NC(=O)c1cccc(C)c1	i	i	i	nt	i	nt	nt
O=C1c2ccccc2C(=O)c2c(O)c(O)cc(O)c21	i	?	?	i	?	19µM	38
COC(=O)[C@H]1[C@H]2C[C@@H]3c4[nH]c5cc(OC)ccc5c4CCN3C[C@H]2C[C@@H](OC(=O)/C=C/c2ccc(O)c(OC)c2)[C@@H]1OC	i	nt	nt	nt	nt	nt	nt
O=C(O)CSc1cc(NS(=O)(=O)c2ccc(Br)cc2)c2ccccc2c1O	?	?	i	i	nt	i	67
Cc1cnc(NS(=O)(=O)c2ccc(N)cc2)nc1	i	nt	nt	nt	nt	nt	nt
O=C1CC(c2ccc(Cl)cc2)CC(=O)N1	i	nt	nt	nt	nt	nt	nt
C#Cc1ccc([C@@H]2C=C(C(=O)NCc3ccccc3)O[C@H](OCc3ccc(CO)cc3)C2)cc1	i	i	i	i	i	i	nt
N#Cc1cccc(NS(=O)(=O)c2ccc3c(c2)CCC(=O)N3)c1	nt	nt	nt	nt	i	nt	nt
O=C(O)CC(C(=O)O)N1C(=O)/C(=C/c2ccc(-c3nc4ccccc4s3)o2)SC1=S (configuration not stated)	?	35µM	25µM	?	nt	i	60
c1csc(CNc2ncnc3cc(-c4ccc5c(c4)OCO5)ccc23)c1	nt	nt	nt	nt	i	nt	nt
COc1cc(/C=C/c2nc3ccccc3c(=O)[nH]2)cc(Cl)c1O	i	?	i	i	i	i	?
COc1cc(/C=C2/SC(=S)N(c3c(C)n(C)n(-c4ccccc4)c3=O)C2=O)ccc1O	i	?	?	i	i	i	?
C#CCN1C(=O)S/C(=C\c2ccc(-c3ccc(C(=O)O)cc3C)o2)C1=O	i	?	?	i	nt	?	?
CC1(C)S[C@@H]2[C@H](NC(=O)C(N)c3ccccc3)C(=O)N2[C@H]1C(=O)OC1OC(=O)c2ccccc21 (some centres not stated)	nt	nt	nt	nt	nt	i	nt
O=C1/C(=C\c2cc([N+](=O)[O-])ccc2O)SC(=S)N1Cc1ccc(Cl)cc1	i	22µM	nt	i	nt	?	38
CCN(CC)Cc1cc2[nH]c3c4ccc(Cl)cc4ncc3c2cc1OC	i	14µM	i	i	nt	?	?
Cn1cc(/C=C/c2cc[n+](C)cc2)c2cc(F)ccc21	i	45µM	i	i	nt	i	38
Cc1cc2[nH]c3c4ccccc4nc(C)c3c2cc1C	i	?	i	nt	nt	nt	6.7
O=[N+]([O-])c1ccc(Cl)c2c1C1C=CCC1C(c1ccccn1)N2 (configuration not stated)	?	i	i	i	i	i	nt
CC1CCCC(C)N1C(=O)COC(=O)c1ccc([N+](=O)[O-])o1 (configuration not stated)	i	?	i	i	i	i	15.1
CCC(Sc1nc(-c2ccccc2)c(C#N)c(=O)[nH]1)C(=O)Nc1nnc(C)s1 (configuration not stated)	i	?	i	i	i	i	48
Cc1cc(/C=C2\C(=N)N3N=C(c4ccco4)SC3=NC2=O)c(C)n1Cc1ccccc1	i	?	i	i	i	i	?
CCOC(=O)C1CCN(C(=O)COC(=O)c2ccc([N+](=O)[O-])o2)CC1	i	?	i	i	nt	i	10.7
O=[N+]([O-])c1ccc(/C=N/Nc2ncc(-c3ccccc3)cn2)cc1	i	i	i	i	i	i	nt
SMILES	PI4K2A inh	FEN1 inh-1	PGK inhibitor	Tb PFK block	TDP1 inh	APE1 inh	FEN1 inh-2
O=C(CNC(=O)Cc1ccccc1)N=Nc1c(O)[nH]c2ccccc12	i	i	i	i	i	i	nt
COc1ccc(C2Nc3ccccc3C(=O)N2Cc2ccc(C(C)(C)C)cc2)cc1COc1ccc(NC(C)=O)cc1 (configuration not stated)	nt	nt	nt	nt	i	nt	nt
CCCc1cc(=O)oc2cc(OCC(=O)Nc3ccc(S(N)(=O)=O)cc3)ccc12	?	?	?	?	i	?	67.5
C=Cc1nc(Nc2cc(F)cc(F)c2)nc(NC2CCCC2)n1	nt	nt	nt	nt	i	nt	nt
CC(OC(=O)c1ccc([N+](=O)[O-])o1)C(=O)NC1CCCCC1C (configuration not stated)	i	12.6µM	i	i	i	i	6.01
C[C@@H]1CN([C@H](C)CO)C(=O)c2cc(NC(=O)Nc3ccccc3)ccc2O[C@@H](C)CCCCO[C@H]1CN(C)S(=O)(=O)c1ccc(F)cc1	i	nt	nt	nt	nt	nt	nt
CC1(C)S[C@@H]2[C@H](NC(=O)C(c3ccccc3)S(=O)(=O)O)C(=O)N2[C@H]1C(=O)O (some centres not stated)	i	nt	nt	nt	nt	nt	nt
Oc1c(Cl)cc(CN2CCCCC2)c2cccnc12	nt	nt	nt	i	nt	i	nt
Cc1ccc(NC(=O)CSc2nnc(-c3cccc([S+](=O)([O-])N4CCCC4)c3)n2-c2c(C)cccc2C)cc1	nt	nt	nt	nt	nt	i	nt
CCOC(=O)C1=C(C)N=c2s/c(=C/c3ccc(OCC(=O)O)cc3)c(=O)n2C1c1ccc(F)cc1 (configuration not stated)	i	?	i	i	nt	i	84.9
COc1cc(/C=C2\SC(=S)N(NS(=O)(=O)c3ccc(C)cc3)C2=O)ccc1O	i	i	i	i	i	i	67.5
COc1cc2c(oc(=O)c3cc(C)cc(OC)c32)c2c(C3OC(C)C(O)C(C)(O)C3O)ccc(O)c12 (configuration not stated)	i	3.5µM	i	nt	nt	nt	0.85
CCOC(=O)C1=C(C)N=c2s/c(=C\c3ccc(OCC(=O)O)cc3)c(=O)n2C1c1ccc(Cl)cc1 (configuration not stated)	i	?	?	?	nt	10.6µM	75.7
O=C(Nc1cccc(S(=O)(=O)NC2=NCCC2)c1)c1cc(-c2ccco2)nc2ccccc12	?	?	?	i	nt	7.9µM	76
CCCC(=O)NC(c1ccco1)c1cc(Cl)c2cccnc2c1O (configuration not stated)	i	?	i	i	i	i	nt
COc1ccc(Nc2c3ccccc3nc3ccccc23)cc1	i	?	i	i	i	i	30.1
CCOC(=O)c1cc2c(=O)n3ccccc3nc2n(Cc2ccco2)c1=NC(=O)c1c(F)cccc1Cl	i	i	i	nt	i	nt	?
COc1cccc(C2c3c(ncn(-c4cccnc4)c3=N)Oc3ccc4ccccc4c32)c1 (configuration not stated)	nt	nt	nt	nt	i	nt	nt
COc1ccc2noc3c2c1C(=O)c1ccccc1-3	?	?	i	nt	nt	nt	?
CC(C)(C)/C(O)=C/c1nc2cc(Cl)ccc2oc1=O	i	28µM	i	i	i	i	12
O=C1c2ccccc2-c2nc3ccccc3nc21	i	?	i	i	i	i	nt
COc1cc(/C=C2\SC(=S)N(NC(=O)c3ccccc3OC)C2=O)ccc1O	i	?	i	i	nt	i	?
Cc1cc(C)cc(OCC(O)CN2CCC(CN3C(=O)c4cccc5cccc(c45)C3=O)CC2)c1 (configuration not stated)	i	?	i	i	i	i	?

Screening data (PubChem)
